PubChem BioAssay (Tox21)
Results filed as inconclusive are left out. A call without a number means that no potency is given here. Active and inactive are the calls of the source. The call rests on the fitted dose curve; in most records, active means well fitted cell-killing curve with a large enough effect in the repeat runs; inconclusive means weak or mixed curves, or effect the other way; inactive means flat fitted curve, though single readings scatter.

assay: qHTS RealTime-Glo MT Cell Viability Assay in HEK293 cells - 0 hour (AID 1224880); conditions: RealTime-Glo luminescence; series mostly up to 76.8 µM; further: top concentration of the series differs between compounds; nearly all actives have a fitted effect of over 45% in size
Source text: U.S. Tox21 Program National Center for Advancing Translational Sciences [NCATS] NIH Chemical Genomics Center [NCGC] U.S. Environmental Protection Agency [EPA] National Institutes of Environmental Health Sciences [NIEHS] National Toxicology Program [NTP] U.S. Food and Drug Administration [FDA] Tox21 Assay Overview: Measure of cell viability is critical in the cell-base assay. Analysis of cell viability is necessary for the characterization of cell responses to cytotoxic drugs and environmental stress. A RealTime-Glo MT Cell Viability Assay to monitor cell viability in real time of continues cell culture during 40 hours of compound treatment was used to screen Tox21 10K library compounds in Hek293 cells. The RealTime-Glo MT Cell Viability Assay is a nonlytic, homogeneous, bioluminescent method to measure cell viability in real time using a simple, plate-based method. The assay involves adding NanoLuc luciferase and a cell-permeant prosubstrate to cells in culture. Viable cells reduce the proprietary prosubstrate to generate a substrate for NanoLuc luciferase. This substrate diffuses from cells into the surrounding culture medium, where it is rapidly used by the NanoLuc Enzyme to produce a luminescent signal. The signal correlates with the number of viable cells, making the assay well suited for cytotoxicity studies.
Tox21 Assay Protocol Summary: The mixture of Hek293 cell suspension and reagents were dispensed at 600cells/6 ul/well in 1536-well tissue culture treated black solid bottom plates using a Multidrop dispenser. After the assay plates were incubated at a 37 C/5% CO2 incubator for 5 hours, 23 nL of compounds dissolved in DMSO, positive and negative controls was transferred to the assay plate by a pintool work station. The plates were incubated at 37 C for 40 hours. The luminescence intensity were measured at 0h, 8h, 16h, 24h, 32h and 40h time points using ViewLux plate reader during compound treatment.

Row | Compound | Potency
1 | COc1c2ccoc2cc2oc(=O)ccc12 | inactive
2 | COc1cc(NC(=O)CC(C)=O)c(OC)cc1Cl | inactive
3 | CCn1cc(C(=O)O)c(=O)c2cc3c(cc21)OCO3 | inactive
4 | O=C1OC(=O)c2c(Cl)c(Cl)c(Cl)c(Cl)c21 | inactive
5 | CC(=O)OCc1ccc2c(c1)OCO2 | inactive
6 | NC(N)=S | inactive
7 | Cc1ccccc1C=O | inactive
8 | CCCN(CCC)C(=O)SCC | inactive
9 | CC(C)(C)NC[C@H](O)COc1nsnc1N1CCOCC1 | inactive
10 | Clc1cccc(Cl)c1NC1=NCCN1 | inactive
11 | c1cnc2c(c1)ccc1cccnc12 | inactive
12 | CCc1cccc(CC)c1N | inactive
13 | Cc1cc(C)cc(O)c1 | inactive
14 | O=C1O[C@H]([C@H](O)CO)C(O)=C1O | inactive
15 | N#CCC(=O)O | inactive
16 | CCCCCCCCO | inactive
17 | COC(=O)CCCCC(=O)OC | inactive
18 | CCCCCC(C)=O | inactive
19 | Cc1ncc(CO)c(CO)c1O | inactive
20 | Cc1ccc(Cl)cc1 | inactive

Row | Compound | Potency
21 | CO[Si](CCCNCCN)(OC)OC | inactive
22 | CCCCC(=O)O | inactive
23 | Cc1ccncc1 | inactive
24 | O=C(O)C1=NN(c2ccc(S(=O)(=O)O)cc2)C(=O)C1 | inactive
25 | COc1ccc2cc3[n+](cc2c1OC)CCc1cc2c(cc1-3)OCO2 | inactive
26 | NC1CCCCC1N (stereo not given) | inactive
27 | O=[N+]([O-])c1cc(C(F)(F)F)ccc1Cl | inactive
28 | Cc1cccc(C)c1[N+](=O)[O-] | inactive
29 | OCc1ccc(Cl)cc1Cl | inactive
30 | CCc1cccc(O)c1 | inactive
31 | CN1Cc2c(N)cccc2C(c2ccccc2)C1 (stereo not given) | inactive
32 | CCCCCCCCCCCCCC(=O)O | inactive
33 | CC1=CC(=O)CC(C)(C)C1 | inactive
34 | O=C(c1ccccc1)c1ccc(O)c(O)c1O | inactive
35 | CC(O)CNCC(C)O (stereo not given) | inactive
36 | C=CC(=O)NCOCCCC | inactive
37 | COC(=O)/C=C\C(=O)OC | inactive
38 | C=C(CC(=O)O)C(=O)O | inactive
39 | CCCCC(CC)COC(=O)c1ccc(C(=O)OCC(CC)CCCC)cc1 (stereo not given) | inactive
40 | Nc1cccc(C(F)(F)F)c1 | inactive
